Ba/F3 V617F tox = lowers viability of Ba/F3 cells expressing EpoR and JAK2V617F | AID 1446 | inhibition, % at 5.6 µM | 1.1% of 220,000 active | ATP luminescence;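 active = inhibition above the campaign mean plus 3 SD over all tested compounds, cut at about 24% in these data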;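 note: cytokine-independent growth of Ba/F3 cells driven by EpoR plus mutant JAK2; 0% = DMSO-treated cells and 100% = JAK inhibitor I control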
IEC-6 tox = counter-screen for KLF5 inhibitors: cytotoxicity in IEC-6 cells | inhibition, % at 5 µM | 0.78% of 290,000 active | IEC-6 cytotoxicity, luminescence viability | AID 1825; in the data active = inhibition above about 22%;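 note: 0% = plate median of test compound wells and 100% = cytotoxic reference compound wells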
BaF3 tox = reduces parental Ba/F3 cell viability, JAK2V617F counter-screen; CellTiter-Glo ATP luminescence; inhibition, % at 5.6 µM; 1.1% of 220,000 active;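 active = inhibition above a per-campaign cutoff, the mean inhibition of all tested compounds plus 3 SD, cut at about 27% in these data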;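 note: 0% = DMSO wells and 100% = JAK Inhibitor I control wells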
KLF5 inh = inhibitors of KLF5 expression; DLD-1 KLF5 promoter-luciferase reporter, luminescence; inhibition, % at 5 µM; 0.23% of 290,000 active; AID 1700;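 active = inhibition above a per-plate limit of that plate's mean compound inhibition plus 3 SD, cut at about 60% in these data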;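 note: 0% = DMSO wells and 100% = LY294002 at 200 µM; higher means less KLF5 promoter-driven luciferase light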
aSyn UTR inh = MLPCN primary screen, SNCA 5' untranslated region; inhibition, % (tested at 7.5 µM); alpha-synuclein 5'UTR reporter, inhibitor activity; 0.82% of 300,000 active; AID 1813; in the data active = inhibition above about 60%;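 note: H4 neuroglioblastoma cells stably carrying SNCA 5'UTR luciferase fusion; 0% = DMSO wells and 100% = positive control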
APP transl inh = APP translation inhibition; SH-SY5Y APP 5'UTR-luciferase reporter, luminescence; inhibition, % at 2 µM; 0.82% of 190,000 active;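 active = inhibition above a set limit, derived from the sample mean plus 3 SD, cut at about 45% in these data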
* = called active by the depositor; i = inactive; ? = inconclusive; . = no result given. Shown are actives, neighbours in structure and some others; about 2.2% of the full set was active somewhere.

SMILES	Ba/F3 V617F tox	IEC-6 tox	BaF3 tox	KLF5 inh	aSyn UTR inh	APP transl inh
COc1cccc(/C=C2\SC(=S)N(c3cccnc3)C2=O)c1OC	1	12	-3	-23	31	-17
CC(C)c1nnc(NC(=O)c2ccc3c(c2)OCO3)s1	2	5	3	-143	?	-148
CCOc1ccccc1-n1c(COc2ccccc2)nnc1SCC(N)=O	-2	-4	0	-17	-20	52*
O=C(CC1C(=O)NCCN1CC1CCCCC1)NCCCN1CCOCC1 (stereo unspecified)	.	-13	.	-39	-6	.
O=C(Nc1ccccc1)Nc1cc(OCC(F)(F)F)cc(OCC(F)(F)F)c1	23	13	6	4	74*	4
COc1cc(C2Nc3cccc4cccc(c34)N2)cc(OC)c1OC(C)=O	0	-2	40*	-6	11	9
CN(C)S(=O)(=O)c1ccc(NC(=O)CCNC(=O)c2ccco2)cc1	.	4	.	0	9	.
CC(CN1CCN(Cc2ccccc2)CC1)OC(=O)c1ccco1 (stereo unspecified)	3	-2	-5	-4	-3	.
Cc1ccc(CC(CC(=O)O)C(=O)NCc2ccccc2)cc1 (stereo unspecified)	-2	2	7	-19	11	.
Brc1cccc(-c2nnc3n2CCCCC3)c1	-2	-1	96*	-22	-12	-1
COc1ccc(-n2c(N)c(C(=O)Nc3c(C)n(C)n(-c4ccccc4)c3=O)c3nc4ccccc4nc32)cc1	-4	-6	4	-3	19	.
CCCc1cc(=O)[nH]c(SCC(=O)c2cc(C)n(CC(F)(F)F)c2C)n1	0	-4	9	-8	1	-31
COc1ccc(N/N=C(\C=N\O)C(=O)c2ccc(OC)cc2)cc1	10	11	17	12	6	88*
Cc1csc(SCC(=O)c2cc(C)n(Cc3cccs3)c2C)n1	-5	0	2	-33	73*	-120
COc1ccc(OC)c(C(=O)c2ccc(C(=O)c3cc(OC)ccc3OC)cc2)c1	-4	2	0	-38	17	-1
CCCCn1c(=N)n(CC(O)COc2cccc(C)c2)c2ccccc21 (stereo unspecified)	17	7	40*	13	0	-5
CCOC(=O)N1CCN(S(=O)(=O)c2c(C(=O)N3CCCCC3)c(C)n(C)c2C)CC1	.	-1	.	-19	-13	.
CC1(C)N=C(N)NC(Nc2ccc(Br)cc2)=N1	9	2	35*	-15	13	-9
O=C(NNC1=C(C(=O)C(F)(F)F)CCC1)c1ccccc1O	0	0	6	-14	10	17
CCN1C/C(=C/c2cccc([N+](=O)[O-])c2)C(=O)/C(=C/c2cccc([N+](=O)[O-])c2)C1	0	-7	5	1	.	94*
Cn1c(=O)c2c(=O)cc(NNC(=O)C(C)(C)C)[nH]c2n(C)c1=O	3	4	3	-25	15	46*
Cc1cc(C)c2nc(NCCCNC(=S)NCCCN(C)C)c(C#N)cc2c1	1	-2	6	-24	96*	-11
COc1ccccc1OCCCC(=O)Nc1nnc(C2CCCO2)s1 (stereo unspecified)	.	-4	.	-23	-13	.
CCOc1ccccc1N1C(=O)c2ccc(S(=O)(=O)c3ccc(C(=O)O)cc3)cc2C1=O	.	4	.	-1	9	.
COc1ccc(NC(=O)c2cc(-c3ccccc3OC)on2)cc1	3	8	6	-6	20	74*
SMILES	Ba/F3 V617F tox	IEC-6 tox	BaF3 tox	KLF5 inh	aSyn UTR inh	APP transl inh
CC(=O)C1=C(O)C(=O)N(Cc2ccccc2)C1c1ccccc1F (stereo unspecified)	1	-4	37*	-5	3	-14
c1ccn2cc(-c3ccc4c(c3)OCCO4)nc2c1	13	11	14	-23	98*	-117
O=C1N=C2N(CCN3CCCCC3)c3ccccc3N2/C1=C\c1ccc([N+](=O)[O-])o1	-2	-5	1	-18	.	96*
N#Cc1nc(COc2ccc(F)cc2)oc1N1CCC(Cc2ccccc2)CC1	-2	1	-1	-42	5	66*
COc1cnc(-c2ccccn2)nc1N(C)C	-2	20	1	4	99*	34
Cc1cc(NC(=S)NC(=O)c2ccccc2)ccc1-c1cc2ccccc2oc1=O	0	3	6	-19	32	69*
Oc1ccc(Nc2nc(-c3ccc4ccccc4c3)cs2)cc1	99*	4	57*	-190	-210	2
CCOC(=O)C(NC(C)=O)C(=O)Nc1ccc(C)cc1C (stereo unspecified)	1	0	2	-18	16	-4
O=c1c(Cl)nc2cc(Cl)ccc2n1CCNc1ncc(C(F)(F)F)cc1Cl	0	-5	8	-33	110*	-6
O=C(CNc1ccc2c(c1)OCO2)N/N=C\c1cn(Cc2ccccc2)c2ccccc12	-1	-4	5	-24	81*	19
Cc1cc(-c2nn(-c3ccccc3F)cc2CN(C)CC(O)CO)c(C)s1 (stereo unspecified)	-2	-3	3	-18	17	-13
Cc1ccc(/C=C2\SC(=S)N(CCCC(=O)Nc3ccc(O)cc3)C2=O)cc1	2	0	0	61	104*	.
CCOc1ccc(C(=O)N[C@H](C(=O)Nc2cccc(S(=O)(=O)N3CCCCC3)c2)C(C)C)cc1	1	1	7	-13	76*	-3
CCOC(=O)C(Sc1cc(-c2ccccc2)nc2ncnn12)C(C)=O (stereo unspecified)	1	4	2	9	-19	.
CCCCOc1ccc(C(O)C(CN2CCCCC2)c2ccccc2)cc1 (stereo unspecified)	-2	-5	11	-14	-27	4
CCCCN=C1NN=C(c2ccc3c(c2)OCCO3)CS1	-6	-3	7	28	-30	-80
Cc1cc(C)c2c(=O)[nH]c(SCC(=O)N3CCOCC3)nc2n1	-2	-2	1	-45	-4	24
Cc1ccc(-n2nc3ccc(N)cc3n2)c(C)c1	.	7	.	-48	66*	.
Oc1ccc(Nc2nc(N3CCCC3)c3ccccc3n2)cc1	48*	13	61*	-19	i	8
COc1ccc2ccccc2c1/C=N/Nc1ccc(Cl)c(C(=O)O)c1	.	-4	.	-50	-22	.
COc1cccc(/C=N/NC(=O)c2ccc(=O)[nH]n2)c1O	0	2	0	-6	-7	.
CC(C)CN(C(=O)COC(=O)Cc1c[nH]c2ccccc12)c1c(N)n(Cc2ccccc2)c(=O)[nH]c1=O	.	.	.	.	21	.
CC(C)(C)c1nnc(N/N=C/c2ccccc2O)n(N)c1=O	-3	-3	1	19	110*	76*
CCOC(=O)C1CCCN(Cc2cc(=O)oc3cc(C)c(C)cc23)C1 (stereo unspecified)	2	-1	82*	-15	-12	9
CN1CCN(CC(=O)N2c3ccccc3C(C)(c3ccccc3)CC2(C)C)CC1 (stereo unspecified)	30*	4	3	2	0	-11
O=C1NCCCC1C(=O)N1CCN(C(c2ccccc2)c2ccccc2)CC1 (stereo unspecified)	-2	-3	2	0	-10	50*

Bioassay records deposited in PubChem BioAssay by several laboratories.
